Bioassay records (PubChem)
Gal4-VP16 FLuc: Gal4-VP16 reporter inhibition counter-screen | 310,000 compounds, 3.5% hits | Potency, µM (series often up to 53.6 µM), for the others: top-dose activity, negative = inhibition, most hits filed as inhibitors | Drosophila S2 Gal4-VP16 UAS-luciferase, luminescence, 20 h;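 also: Gal4-VP16 expression switched on by copper sulfate through the metallothionein promoter; potency is read from the fitted curve at half-maximal effect; nearly all actives have a fitted effect of over 50% in size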
DT40 TDP1 CPT: DT40-hTDP1 cell growth loss with CPT; Potency, µM (doses to about 46.2 µM), without a hit: top-dose activity change, negative = growth inhibition, actives largely listed as inhibitors; chicken DT40 Tdp1-/-;hTDP1 cells + 20 nM CPT, ATP luminescence, 48 h; 420,000 compounds, 12% hits; also: potency is read from the fitted curve at half-maximal effect; nearly all actives have a fitted effect of over 55% in size
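Cell growth measured by CellTiter-Glo luminescence after a minimum 48 h, 37 C compound exposure with 20 nM CPT in Tdp1-knockout DT40 cells stably expressing hTDP1, seeded 400/well; qHTS titration format.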
RORg inh: blocks mouse ROR gamma transcriptional activity | P51450 | Drosophila S2 Gal4-RORgamma UAS-luciferase reporter, 20 h | Potency, µM (doses to about 53.6 µM), for inactives: at the highest dose activity change, negative = inhibition, most hits filed as inhibitors | 310,000 compounds, 5.4% hits; also: potency is read from the fitted curve at half-maximal effect; nearly all actives have a fitted effect of over 60% in size
Target sequence (P51450 whole entry, looked up, the tested form may be a part): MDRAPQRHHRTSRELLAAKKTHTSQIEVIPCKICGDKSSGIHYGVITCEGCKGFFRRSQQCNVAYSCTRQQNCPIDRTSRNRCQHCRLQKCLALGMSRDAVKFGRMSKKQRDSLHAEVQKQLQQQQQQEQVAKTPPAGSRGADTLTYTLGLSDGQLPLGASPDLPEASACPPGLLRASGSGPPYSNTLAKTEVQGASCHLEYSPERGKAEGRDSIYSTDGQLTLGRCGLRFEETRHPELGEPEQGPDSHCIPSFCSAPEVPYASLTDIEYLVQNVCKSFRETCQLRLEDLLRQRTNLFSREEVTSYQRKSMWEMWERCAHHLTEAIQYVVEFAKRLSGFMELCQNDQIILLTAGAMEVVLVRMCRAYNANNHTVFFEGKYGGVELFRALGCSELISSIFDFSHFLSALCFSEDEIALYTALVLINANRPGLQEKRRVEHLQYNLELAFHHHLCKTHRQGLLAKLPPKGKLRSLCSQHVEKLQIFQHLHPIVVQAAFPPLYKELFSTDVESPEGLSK
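Drosophila S2 cells stably expressing Gal4-DBD/mouse RORγ fusion under metallothionein promoter plus UAS-luciferase; compound 1 h, then 700 uM CuSO4 induction for 20 h at ambient temperature; inhibition read as reduced luminescence.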
LDHA block: blocks human lactate dehydrogenase A. activity change, % (values are at about 110 or 230 µM). purified LDHA, NADH/diaphorase-resazurin fluorescence; hits give low values. 480,000 compounds, 0.15% hits; in the data active = activity change below about -30%; inconclusive = mostly about -25% to -30%;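 also: plate controls were DMSO wells for no effect and wells without enzyme for full effect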
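Human LDH5 (2 nM) was incubated with 0.06 mM NADH and 0.2 mM pyruvate for 5 min at room temperature in Tris pH 7.4. Remaining NADH was coupled through diaphorase/resazurin, and resorufin fluorescence was read at 0 and 20 min.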
DT40 TDP1 no CPT: qHTS for Inhibitors of human tyrosyl-DNA phosphodiesterase 1 (TDP1): qHTS in cells in absence of CPT; Potency, µM (highest dose often 46.2 µM), for inactives: at the top dose activity change, negative = growth inhibition, actives largely listed as inhibitors; DT40 Tdp1-/- hTDP1 cells, no CPT, ATP luminescence, 48 h; 420,000 compounds, 15% hits; also: potency is read from the fitted curve at half-maximal effect; nearly all actives have a fitted effect of over 55% in size
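Chicken DT40 Tdp1-/- cells stably complemented with human TDP1 were seeded at 400 cells/well with DMSO in place of 20 nM camptothecin. After compound pinning, cells grew at least 48 hr at 37 °C; viability read by CellTiter-Glo luminescence.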
IL1B secr inh: blocks inflammasome-driven IL-1 beta release. THP-1 LPS/ATP IL-1B secretion, AlphaLISA, 16 h; hits give low values. activity change, % at 57.5 µM. 360,000 compounds, 4.7% hits; in the data active = activity change below about -50%; inconclusive = mostly about -30% to -49%
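THP-1 cells pretreated 1 hr with compounds (up to 57.5 uM final), then stimulated with LPS (250 ng/mL final) plus ATP (1.25 mM final); secreted IL-1B measured by AlphaLISA after 16 hr, decreased signal indicating inhibition.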
Active calls of the source: *; ? = inconclusive; nt = no result shown; [ ] = dose if it differs, or a comment. In the library only some 18% were active in any assay of this set; here they are far more common. Unless noted, calls follow the shape of the dose curve; as a rule, active = well fitted curve in the direction sought with a large enough effect; inconclusive = small, poorly fitted or top-dose-only effect, or another doubt; inactive = no such curve, though single readings can be large; an effect the other way counts as inactive or inconclusive. Unless noted, % is scaled to controls: 0 for no effect and ±100 for the full control effect.

SMILES	Gal4-VP16 FLuc	DT40 TDP1 CPT	RORg inh	LDHA block	DT40 TDP1 no CPT	IL1B secr inh
COC(=O)c1ccc(CCNC(=O)c2cccc(C#N)c2)cc1	nt	nt	nt	8.6	nt	nt
CCOC(=O)c1oc2cccc(O)c2c1CN1CCOCC1	-10.4%	-23.3%	2.7%	3.8	-27.9%	24.2
O=[N+]([O-])c1ccc(N2CCN(C(=S)Nc3cccc(F)c3)CC2)cc1	?	8.2µM*	?	-4.5	9.2µM*	-20.0
O=C(CSc1nc(-c2ccccc2)no1)N1CCCCC1	nt	?	nt	0.2	3.66µM*	nt
CCc1cc2cc(C)ccc2nc1SCC(=O)N1CC(=O)Nc2ccccc21	-14.2%	?	82.3%	-1.5	?	-74.4*
COCCCNC(=O)c1cc2cc(C)ccc2nc1C	nt	nt	nt	3.0	nt	nt
Cc1nc(SCc2cn3cccc(C)c3n2)c2ccccc2n1	nt	nt	nt	13.5	nt	nt
Cc1ccc2nc(Cl)c3cc(C(=O)NC(C)CCc4ccccc4)sc3c2c1 (stereo not given)	nt	nt	nt	5.7	nt	nt
COc1ccc(OCCSC2=NCC(C)(C)CN2)cc1	nt	nt	nt	6.4	nt	nt
Cc1ccc(CN2C(=O)c3ccccc3C2c2nnnn2-c2ccc3c(c2)OCCO3)cc1 (stereo not given)	nt	?	nt	-0.2	16.4µM*	9.4
Cc1nc(-c2cccc(S(=O)(=O)N3CCCCC3)c2)cs1	10.4%	-14.1%	7.4%	-3.4	-26.0%	-89.2*
Cc1c(Cl)cccc1NC(=S)N1CCN(Cc2ccc3c(c2)OCO3)CC1	14.1µM*	1.1%	11.2µM*	-10.6	1.4%	20.5
COc1ccc(C(=O)Nc2cccc(-c3nc4ncccc4o3)c2C)cc1	-8.8%	-9.6%	?	-2.1	?	-17.7
CCN(CC)C1=N/C(=C\c2ccc(OC)cc2)C(=O)N1c1ccccc1	2.7%	-13.2%	0.3%	5.0	?	?
Cc1coc2c(C)c3oc(=O)c(CCC(=O)N4CCCCC4)c(C)c3cc12	nt	13µM*	nt	-6.0	16.4µM*	nt
NC(N)=NS(=O)(=O)c1ccccc1	nt	nt	nt	0.9	nt	nt
CC1CCCN(c2nc3c(c(=O)n(C)c(=O)n3C)n2CCSc2nc3ccccc3s2)C1 (stereo not given)	-3.1%	16.4µM*	-5.0%	1.6	18.4µM*	-12.3
CCc1ccc(S(=O)(=O)c2nnn3c2nc(NC2CCCCCC2)c2sccc23)cc1	nt	?	nt	-1.2	16.4µM*	nt
Cc1cc(=O)n(Cc2ccccc2)c2ccccc12	9.7%	?	-13.8%	-2.0	?	16.3
CCc1ccc(/C=N/NC(=O)c2cc(-c3ccncc3)nc3ccccc23)s1	5.62µM*	4.61µM*	2µM*	-10.1	3.26µM*	38.0
CCOc1cccc(-c2cc(C(=O)N3N=C(C)CC3(O)C(F)F)c3ccccc3n2)c1 (stereo not given)	9.0%	15.9%	42.8%	0.4	?	-64.1*
COc1ccc(C2c3c(ncn(CCCO)c3=N)Oc3ccc4ccccc4c32)cc1 (stereo not given)	-16.4%	20.6µM*	-27.6%	-8.1	14.6µM*	-96.0*
CC(C)C[C@@H](CNCC(=O)[C@H](CC(C)C)NC(=O)c1[nH]cnc1C(=O)N[C@@H](C)CN)NC(=O)c1nc[nH]c1C(=O)N[C@@H](CC(=O)O)C(=O)O	nt	-15.5%	nt	5.1	-2.6%	-55.2*
NC(=S)N/N=C1/CCCCC1c1ccccn1 (stereo not given)	nt	nt	nt	3.0	nt	nt
CC1CCCCC1NC(=O)CCCNC(=O)C(C)(C)C (stereo not given)	nt	nt	nt	-6.1	nt	nt
SMILES	Gal4-VP16 FLuc	DT40 TDP1 CPT	RORg inh	LDHA block	DT40 TDP1 no CPT	IL1B secr inh
CCC(=O)c1ccc(OC(=O)/C=C/c2cccc(Cl)c2)cc1	nt	nt	nt	-1.9	nt	nt
CC1CCCCN1CCCNC(=O)c1cc(C2CC2)nc2ccccc12 (stereo not given)	nt	nt	nt	-1.2	nt	nt
CCC(=O)Nc1nc(CC(=O)Nc2ccccc2OC)cs1	1.8%	0.8%	18.2%	-0.3	-21.8%	0.7
CCc1ccc2oc(-c3cccc(NC(=O)c4cc(OC)c(OC)c(OC)c4)c3)nc2c1	nt	nt	nt	-2.1	nt	nt
Cc1cccc2nc(COc3ccc4ccc(=O)oc4c3)cc(=O)n12	nt	nt	nt	-4.1	nt	nt
COc1ccc(C)cc1S(=O)(=O)N(CC(=O)Nc1cc([N+](=O)[O-])ccc1C)c1ccc(C)c(C)c1	2.2%	8.2µM*	-8.4%	-6.4	10.3µM*	0.2
Cc1c(C(=O)Nc2ccccc2F)cnn1-c1ccccc1	-14.6%	?	-0.8%	-1.8	?	0.0
CCCCCn1c(SCC(=O)Nc2ccccc2)nc2c1c(=O)[nH]c(=O)n2C	nt	nt	nt	4.3	nt	nt
COC(=O)C(C)Sc1ncnc2c1c(-c1ccccc1)cn2-c1ccc(OC)cc1 (stereo not given)	2.2%	?	?	1.1	-3.2%	40.3
Cc1ccc(C(=O)O/N=C(\N)c2ccccn2)c(C)c1	6.31µM*	?	?	-6.3	-23.6%	?
COc1ccc(N2CCN(c3ccc(N4C(=O)COCC4=O)cc3[N+](=O)[O-])CC2)cc1	-23.3%	?	14.7%	-3.8	9.2µM*	-4.3
O=C(Nc1nnc(-c2ccc(Cl)s2)o1)C1CC1	-6.6%	-12.1%	-2.2%	-3.2	?	-3.6
Cc1cccc(N2CCN(CCCNC(=O)c3nnc(Cc4c(F)cccc4Cl)o3)CC2C)c1 (stereo not given)	nt	23.1µM*	nt	-6.1	?	nt
O=C(CSCc1ccccc1)Nc1cccc(F)c1	0.3%	7.31µM*	37.2%	-4.1	?	9.5
COc1nc(Nc2ccc([N+](=O)[O-])cc2)nc(NC2CCCCC2)n1	-18.5%	?	39.2%	-4.2	?	-78.4*
CCN(CC)c1cccc(OC2=NS(=O)(=O)c3ccccc32)c1	-9.4%	8.2µM*	12.1%	27.9	16.4µM*	3.5
Cc1cccc(CN2CCN(C(=S)Nc3ccccc3)CC2)c1	?	-24.1%	3.98µM*	-4.0	-23.0%	-4.6
Cc1nc2ccccc2c(=O)n1/N=C1\C(=O)N(C)c2ccccc21	2.6%	nt	39.6%	nt	nt	nt
COc1ccccc1NC(=O)C1=C(C)Nc2nc(SC)nn2C1c1cccnc1 (stereo not given)	nt	nt	nt	-9.3	nt	nt
O=C(NCCN1CCN(c2ccccc2)CC1)Nc1cccc(Cl)c1	3.9%	?	-20.2%[1.91 µM]	-4.6	?	?
CCOC(=O)Cc1ccc(NC(=O)Nc2cc3c(cc2N2CCCCC2)n(C)c(=O)n3C)cc1	nt	4.61µM*	nt	1.3	2.59µM*	nt
